The text below walks through data of the supplement of paper PMC11417369.

± gives the standard deviation of the averaged measurements. The full ranking holds about 25,000 sequences; the median of “ln(normalized median fluorescence intensity)” is about 7.9, and the highest 2% start at about 11. Many of the other results were omitted from the sample, so the highest values are more common in it than they were.

The assay has as its system PfAP2-I AP2 domain 3 (GST-tagged). In words: gcPBM binding intensity (ln(normalized median fluorescence intensity)); higher = stronger DNA binding. Put shortly: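 GST-tagged P. falciparum DNA-binding domains produced in E. coli were incubated for 1 h on an Agilent 4 × 180k array of primer-extended double-stranded 36-bp intergenic genomic probes with negative controls. Binding intensity is the highest Masliner-normalised natural-log median intensity across replicate spots of either probe orientation, with bound protein detected by Alexa488 anti-GST antibody at 488 nm.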
With “TATATATGCATATACATACACACATAACACATACGT [CACACA_site3833]”, the “gcPBM binding intensity (ln)” value turned out to be 8.24 ± 0.39.
The figure for “ATATATTTTTTAAACACACACATAAATATTTGTGTA [CACACA_site2879]” is 7.84 ± 0.49.
With “ATAATAATATTATTTTGTACATATGTGCTTATTTAT [XGTACX_site5540]”, the “gcPBM binding intensity (ln)” value was found to be 8.375 ± 0.035.
In the case of “TTTTTATATGCGTATTGTACATTATACATATATATA [XGTACX_site6786]” it was 7.97 ± 0.38.
The figure for “AAAATTTAATATAATGCACACATAAAAAAAAAAAAA [CACACA_site7923]” is 11 ± 0.93; for “TTAAAAAAATATTGAAGTACACACATTATAAACTTT [XGTACX_site3548]” it is 7.89 ± 0.38; for “ACACATACATACATATGTACATATATACATATATAC [XGTACX_site5559]” it is 8.45 ± 0.83.
Regarding “CCATTATACACAATATGTACATATATATAATCATTT [XGTACX_site7942]”, the “gcPBM binding intensity (ln)” value worked out at 8.04 ± 0.43.
In the case of “TGCAGTCTGGAGAAAAGTACATAGTATCTGGTAGCT [XGTACX_site2547]” it was 7.87 ± 0.66; in that of “AATAATAATATATGTAGTACACATTTCCATTATGTT [XGTACX_site3708]”, 7.75 ± 0.27; in that of “TTTTTTTTTTTTTTGTGTACTAATATTATAAATTTT [XGTACX_site4405]”, 8.14 ± 0.3.
Turning to ACGCAATATTAACAAGTGCATTATAACACATAACAT, the “gcPBM binding intensity (ln)” value is 11.3 ± 0.61.
The figure for “TTTTTTTTCATTTTATGTACACATAATTTAATATAT [XGTACX_site5768]” is 8.16 ± 0.45.
As to “ATCTGTCGACAGGACAGTACACAGTAGCCAGTAACT [XGTACX_site2001]”, the “gcPBM binding intensity (ln)” value was 7.63 ± 0.76.
The figure for “TTTTTCCTATTTTTAGTGCACATATAAATAAATAAA [GTGCAC_site9821]” is 11.6 ± 0.23; for “GGATTATTTATAGGAGTGCATACATATATATATATA [GTGCAC_site9454]” it is 9.76 ± 0.071; for “ATTCAAAAGGTTTAATGTACGTGATGTTTCACAAAT [XGTACX_site784]” it is 7.74 ± 0.5.
In the case of “ATATAGAAAATGCATACACACTTTATAAATATATTT [CACACA_site6553]”, the “gcPBM binding intensity (ln)” value was 7.92 ± 0.53.
In the case of “TATATATATATATATGTGCACTGAAAGAATTATACA [GTGCAC_site9586]” it was 10.7 ± 0.13; in that of “CTTATATATACGTGCACACATATATATAAGATATAT [CACACA_site1752]”, 11.03 ± 0.11.
The figure for “TTTATCAAAATAAATGCACACAAATTGCACATATCT [CACACA_site8281]” is 10.31 ± 0.035; for “CAGGTGCACTATATTACACACGCTTCTTTTTTTTTA [CACACA_site2069]” it is 11.7 ± 0.59.
The figure for “TAATTAAAAAATAAAAAAAAAAAAAATTAAAACAAA [CACACA_negctrl_site500]” is 7.2 ± 0.58; for “TAAAAATTCAATTGCACACGCACATATTTTAATAAG [CACACA_site2014]” it is 8.8 ± 0.057.
For the sequence “AAAGAAATTATTTGTTGTACATATGTTATTTTTTTT [XGTACX_site7570]”, the “gcPBM binding intensity (ln)” value worked out at 7.75 ± 0.25.
In the case of “TTTTTTTTTTTTTTTTTTTTTTTTGGGTCCCATACA [CACACA_negctrl_site913]” it was 8.1 ± 0.63; in that of “ATATATATATATATATGTACATATTATTATTTTGAT [XGTACX_site4752]”, 9.22 ± 0.49; in that of “ATCGGTAATATTAACACACACATTTATATATATTTA [CACACA_site1084]”, 8.02 ± 0.41.
The figure for “AAAATTTAATATAATGCACACATAAAACAAAAACAA [CACACA_site8071]” is 10.9 ± 0.64; for “ATTGTCAAAACACGCACACACATATACATAATAACA [CACACA_site1742]” it is 8.2 ± 0.37; for “ATATATCATAATAAAAGTACTTATATATTTTATATA [XGTACX_site560]” it is 7.59 ± 0.33.
Regarding “ACATTAAAAAATTGTTTGCACTATATAAAATATTAA [GTGCAC_site9728]”, the “gcPBM binding intensity (ln)” value was determined as 9.86 ± 0.28.
In the case of “TATTTTGCAAAATGTGCATGTTGTGTATTATGTGAC [TGCATGCA_site59]” it was 8.97 ± 0.51.
In the case of “TATCAATATTAAAAAGTGCAAAATAAAATATAAAAT [GTGCAC_site9486]” it was 10.7 ± 0.23; in that of “TTTTATTGTTTTTTTTTTTTTTCTTTTTTTTTTTTT [CACACA_negctrl_site1094]”, 7.91 ± 0.46; in that of “ACTATATATATAAGTGCATGTTCATTATACCTAAAG [TGCATGCA_site696]”, 8.93 ± 0.57.
In the case of “TAAAAAATGATAGAAGTGCATAAAATAATATATATA [GTGCAC_site9904]” it was 10.4 ± 0.13; in that of TATATTATATATATACTGCACTGTTTTACAAAATTA, 10.8 ± 0.57; in that of “ATTTAATGTATTTTGCGTACGAATTATTTTATTTCA [XGTACX_site7331]”, 7.93 ± 0.49.
Regarding “TGAAAAAAAAAAAAAAAAAAAAGAAAAAAAAAAAAA [CACACA_negctrl_site709]”, the “gcPBM binding intensity (ln)” value is 7.82 ± 1.2.
In the case of AAAATTTATAGTATGGTGCATAAAAATATATATATA, the “gcPBM binding intensity (ln)” value worked out at 11.4 ± 0.23.
In the case of “AATAGTCGTGTGCATACACACCTTAACTATAATATA [CACACA_site6636]” it was 8.83 ± 0.2.
In the case of “TAATATACATATATATGTACATATATATATATATAT [XGTACX_site2684]” it was 9.09 ± 0.47.
As to GTTTTAACAAAATTAGTGCATTTATCAATTATATAA, the “gcPBM binding intensity (ln)” value stood at 10.5 ± 0.14.
In the case of “ATATATTTTTAAAAAAATTAAGAATTTTACATCTCC [CACACA_negctrl_site1450]” it was 7.59 ± 0.65; in that of TTAAAAAATATATGCGTGCACTAATATTTCATATGC, 11.5 ± 0.2; in that of “AAAAAAAGTTGATACTGTACTCGTGCATTATGAATA [XGTACX_site5558]”, 11.3 ± 0.57.
